Measured values as given in the supplement of paper PMC3334620.
In all, about 33,000 sequences were measured (“E-score (-0.5 to 0.5)”: median about -0.0059, highest 2% from about 0.26 on). This is one part of a sample in which the highest values are shown more often than they occur.

target: T1, Cin5 (UniProt P40917); assay: PBM E-score (8-mer binding enrichment) (E-score (-0.5 to 0.5)); higher = stronger / more preferred TF binding; conditions: protein concentration: 100 nM; construct: GST-full length
T1 sequence: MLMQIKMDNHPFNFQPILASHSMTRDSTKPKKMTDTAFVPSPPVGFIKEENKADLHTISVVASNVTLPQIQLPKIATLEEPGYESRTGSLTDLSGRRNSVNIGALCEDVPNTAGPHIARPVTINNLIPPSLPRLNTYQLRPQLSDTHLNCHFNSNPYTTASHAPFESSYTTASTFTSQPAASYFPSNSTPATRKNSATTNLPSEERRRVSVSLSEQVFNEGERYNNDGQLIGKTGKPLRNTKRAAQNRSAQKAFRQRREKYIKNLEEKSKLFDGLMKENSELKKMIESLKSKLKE
Procedure: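 Universal 'all 10-mer' protein binding microarrays (Agilent AMADID 015681) probed with GST-tagged S. cerevisiae TFs (full-length or DBD) made by in vitro transcription/translation (PURExpress), about 100-200 nM. Bound TF was detected with fluorescent anti-GST. Each ungapped 8-mer (which stands for itself and its reverse complement) is scored by the PBM enrichment score (E-score), a modified Wilcoxon-Mann-Whitney statistic from -0.5 to +0.5, computed with the Universal PBM Analysis Suite. Scale: above 0.35 generally sequence-specific binding.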

| Sequence | PBM E-score |
| --- | --- |
| AGTATTAG | 0.275 |
| AGGACCCG | -0.169 |
| ATAATATG | 0.289 |
| ATTGTTTC | 0.275 |
| GGTTACAA | 0.0628 |
| GAGAAGAC | -0.0329 |
| ATTCCGCG | 0.261 |
| ACAACTTA | 0.184 |
| CTCAGATC | 0.0619 |
| GGAGCTCC | -0.164 |
| ATCATTAA | 0.221 |
| CTAAGCAG | 0.042 |
| CATTATGA | 0.13 |
| AGCAGCAG | -0.0447 |
| CAGGTCCC | -0.187 |
| AGGGGTGC | -0.088 |
| ATAATTTA | 0.332 |
| CTCAACAA | 0.197 |
| AGGGAGAC | -0.0805 |
| ACCCTGGA | -0.243 |
| GGATGGCA | 0.27 |
| CAGTATCA | 0.0369 |
| GTTGATGA | 0.154 |

| Sequence | PBM E-score |
| --- | --- |
| AAACCGCC | 0.0261 |
| ATTATTAA | 0.316 |
| GTGGAAAA | 0.0919 |
| ACAGAACA | 0.136 |
| ATATTACA | 0.209 |
| CTATGATC | -0.0495 |
| ACAACTTC | 0.296 |
| TTAACTAA | 0.343 |
| AGGTAATG | 0.124 |
| AATTTATA | 0.249 |
| AACCCAAC | 0.17 |
| ATAAGCAG | 0.33 |
| CACTATAA | -0.0724 |
| AGCGGGCG | -0.0666 |
| GAGCAGAA | -0.0414 |
| ATATTGAG | 0.266 |
| ATTACGGC | 0.181 |
| CAACAATA | 0.155 |
| GTAACGCA | 0.0946 |
| CTGCGAGA | -0.332 |
| GAATATAC | 0.195 |
| CTGGACGA | -0.129 |
| ACGGAAAA | 0.161 |

| Sequence | PBM E-score |
| --- | --- |
| CAACCGCG | 0.269 |
| CAATTAAC | 0.134 |
| ACCAATGC | 0.0593 |
| CCTAGAGA | -0.119 |
| GGTCCGCA | -0.0684 |
| CCCACTAC | 0.0221 |
| CAAGCCTA | -0.16 |
| TATGGGGA | 0.27 |
| CTGCTTTA | 0.278 |
| CGCTGGGC | -0.295 |
| GGTTACGA | 0.0792 |
| ATTCCACC | 0.15 |
| AGTAATCG | 0.262 |
| GCGCAGAC | -0.178 |
| AAACGTAA | 0.234 |
| GTAACGGA | 0.252 |
| GTGATGAA | 0.0186 |
| ATGATTAC | 0.362 |
| CGGGGGTC | -0.417 |
| AGATTACA | 0.286 |
| ATGCTTAG | 0.313 |
| GGCGTGAA | -0.183 |
| AAAAGCCC | -0.0247 |

| Sequence | PBM E-score |
| --- | --- |
| CTAATCAA | 0.301 |
| CCTTTGCA | -0.0748 |
| ACTAAGCA | 0.241 |
| CAGGTACC | -0.324 |
| ACCAATTG | -0.0132 |
| ATATTATG | 0.379 |
| CAAATATC | 0.282 |
| ACACGTTG | -0.238 |
| CTGCTATA | 0.117 |
| GTATTACA | 0.34 |
| ATGTAAGG | 0.103 |
| ATGATAGC | 0.269 |
| AGTATGTG | 0.14 |
| AAGATATC | 0.207 |
| CGTTCAAC | 0.0923 |
| CTCAAACA | 0.0626 |
| ACGCTAAC | 0.0232 |
| CCTGCGAG | -0.0365 |
| GACGGTCC | -0.201 |
| CCCACGTA | -0.0439 |
